Source: article PMC5700166

How the values were obtained:
[1] = molecular target: T1, GST-Nv-NF-kB (Ser allele) (Nematostella vectensis, UniProt A7UNT2 2-411); assay: protein-binding microarray (PBM); PBM: ~300 nM protein, 6 mM HEPES pH 7.8, 80 mM KCl, 0.5 mM EDTA, 0.5 mM EGTA, 6% glycerol, 35 ng/ul poly-dIdC, 1% milk, 1 h, room temperature; Ap Aiptasia and Nv Nematostella (sea anemones) / Co Capsaspora / Aq Amphimedon (sponge) / Dm Drosophila / Hu human; RHD is the Rel homology domain; high values mean tight binding; conditions: dsDNA, one strand shown
T1 sequence: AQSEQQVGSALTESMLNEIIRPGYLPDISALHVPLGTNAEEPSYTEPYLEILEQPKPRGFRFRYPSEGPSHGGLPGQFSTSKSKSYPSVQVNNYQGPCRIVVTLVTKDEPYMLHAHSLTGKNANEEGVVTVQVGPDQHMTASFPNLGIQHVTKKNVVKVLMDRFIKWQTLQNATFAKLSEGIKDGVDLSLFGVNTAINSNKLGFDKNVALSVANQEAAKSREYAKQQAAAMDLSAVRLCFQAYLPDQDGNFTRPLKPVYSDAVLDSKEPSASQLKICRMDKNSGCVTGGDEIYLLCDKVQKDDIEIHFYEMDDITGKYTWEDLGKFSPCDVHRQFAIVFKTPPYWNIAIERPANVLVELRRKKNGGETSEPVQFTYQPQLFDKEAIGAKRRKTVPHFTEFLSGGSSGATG

GST-Hu-p50 = GST-Hu-p50 (Homo sapiens, UniProt P19838 7-356); assay: as above; conditions: dsDNA, one strand shown
Sequence of GST-Hu-p50 (P19838 7-356): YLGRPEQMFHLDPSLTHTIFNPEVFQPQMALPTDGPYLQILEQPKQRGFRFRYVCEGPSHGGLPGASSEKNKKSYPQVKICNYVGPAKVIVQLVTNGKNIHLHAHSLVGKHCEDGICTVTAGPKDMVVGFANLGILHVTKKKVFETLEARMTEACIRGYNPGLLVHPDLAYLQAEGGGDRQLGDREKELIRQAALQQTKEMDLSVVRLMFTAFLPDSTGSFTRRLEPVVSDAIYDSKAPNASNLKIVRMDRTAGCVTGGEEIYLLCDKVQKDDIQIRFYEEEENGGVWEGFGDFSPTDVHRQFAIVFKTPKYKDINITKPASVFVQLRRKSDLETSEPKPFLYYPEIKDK

Sequence | binding signal [1] | binding signal (GST-Hu-p50)
CCGATTAACATCAATGGGAAAATTGATGTTAATCGGGTCTTGATTCGCTTGACGCTGCTG | 5.32 z-score | 3.49 z-score
CCGATTAACATCACAAAACTCCCTGATGTTAATCGGGTCTTGATTCGCTTGACGCTGCTG | 6.52 z-score | 4.95 z-score
CCGATTAACATCAGACAATTCCCTGATGTTAATCGGGTCTTGATTCGCTTGACGCTGCTG | 4.51 z-score | 4.15 z-score
CCGATTAACATCAGGGGTAAAACTGATGTTAATCGGGTCTTGATTCGCTTGACGCTGCTG | 3.62 z-score | 3.28 z-score
CCGATTAACATCAAACTTTCCCATGATGTTAATCGGGTCTTGATTCGCTTGACGCTGCTG | 4.64 z-score | 4.07 z-score
CCGATTAACATCAAAACAACCCCTGATGTTAATCGGGTCTTGATTCGCTTGACGCTGCTG | 2.19 z-score | 3.88 z-score
CCGATTAACATCACGGTGGGAAATGATGTTAATCGGGTCTTGATTCGCTTGACGCTGCTG | 2.58 z-score | 1.86 z-score
CCGATTAACATCAAAAGACCCCCTGATGTTAATCGGGTCTTGATTCGCTTGACGCTGCTG | 5.47 z-score | 5.26 z-score
CCGATTAACATCATTTCCCAAAATGATGTTAATCGGGTCTTGATTCGCTTGACGCTGCTG | 2.41 z-score | 1.56 z-score
CCGATTAACATCACCAAATTCCCTGATGTTAATCGGGTCTTGATTCGCTTGACGCTGCTG | 6.26 z-score | 4.49 z-score
CCGATTAACATCATGGTGGTACCTGATGTTAATCGGGTCTTGATTCGCTTGACGCTGCTG | 1.05 z-score | 1.07 z-score
CCGATTAACATCAGGGGGATGGATGATGTTAATCGGGTCTTGATTCGCTTGACGCTGCTG | 4.26 z-score | 3.69 z-score
CCGATTAACATCAGGGGGATAGATGATGTTAATCGGGTCTTGATTCGCTTGACGCTGCTG | 4.13 z-score | 3.89 z-score
CCGATTAACATCACATGGGAAACTGATGTTAATCGGGTCTTGATTCGCTTGACGCTGCTG | 2.7 z-score | 1.26 z-score
CCGATTAACATCAGGTAATCACCTGATGTTAATCGGGTCTTGATTCGCTTGACGCTGCTG | 2.78 z-score | 2.85 z-score
CCGATTAACATCAGATCTTCCCCTGATGTTAATCGGGTCTTGATTCGCTTGACGCTGCTG | 6.54 z-score | 5.04 z-score
CCGATTAACATCAGGGAATTCACTGATGTTAATCGGGTCTTGATTCGCTTGACGCTGCTG | 4.73 z-score | 4.11 z-score

Sequence | binding signal [1] | binding signal (GST-Hu-p50)
CCGATTAACATCAGGTTTTCCCATGATGTTAATCGGGTCTTGATTCGCTTGACGCTGCTG | 5.41 z-score | 3.27 z-score
CCGATTAACATCAAGGTACCCCCTGATGTTAATCGGGTCTTGATTCGCTTGACGCTGCTG | 3.84 z-score | 3.34 z-score
CCGATTAACATCAAGGGAATCCCTGATGTTAATCGGGTCTTGATTCGCTTGACGCTGCTG | 5.4 z-score | 4.17 z-score
CCGATTAACATCAGGGGGGGTACTGATGTTAATCGGGTCTTGATTCGCTTGACGCTGCTG | 4.19 z-score | 3.91 z-score
CCGATTAACATCAAGAAATTTCCTGATGTTAATCGGGTCTTGATTCGCTTGACGCTGCTG | 1.55 z-score | 1.76 z-score
CCGATTAACATCAGGGAATTACATGATGTTAATCGGGTCTTGATTCGCTTGACGCTGCTG | 4.68 z-score | 3.82 z-score
CCGATTAACATCAAGGAAAAACCTGATGTTAATCGGGTCTTGATTCGCTTGACGCTGCTG | 1.47 z-score | 1.12 z-score
CCGATTAACATCAATCACCCCCATGATGTTAATCGGGTCTTGATTCGCTTGACGCTGCTG | 2.78 z-score | 3.76 z-score
CCGATTAACATCAAATCACCCCCTGATGTTAATCGGGTCTTGATTCGCTTGACGCTGCTG | 5.42 z-score | 4.62 z-score
CCGATTAACATCAGGGGTTACCCTGATGTTAATCGGGTCTTGATTCGCTTGACGCTGCTG | 4.21 z-score | 3.9 z-score
CCGATTAACATCAGGGACGGAAATGATGTTAATCGGGTCTTGATTCGCTTGACGCTGCTG | 2.34 z-score | 2.19 z-score
CCGATTAACATCAGAACATTCCCTGATGTTAATCGGGTCTTGATTCGCTTGACGCTGCTG | 3.49 z-score | 3.65 z-score
CCGATTAACATCAGGGGAGAAAATGATGTTAATCGGGTCTTGATTCGCTTGACGCTGCTG | 5.87 z-score | 4.88 z-score
CCGATTAACATCAATTACCCCCCTGATGTTAATCGGGTCTTGATTCGCTTGACGCTGCTG | 5.22 z-score | 4.35 z-score
CCGATTAACATCACGGAGTTCCCTGATGTTAATCGGGTCTTGATTCGCTTGACGCTGCTG | 1.77 z-score | 1.87 z-score
CCGATTAACATCACGGACTTCCCTGATGTTAATCGGGTCTTGATTCGCTTGACGCTGCTG | 2.24 z-score | 1.25 z-score
